Gal4-VP16 FLuc = VP16 counterscreen qHTS for inhibitors of ROR gamma transcriptional activity. Drosophila S2 Gal4-VP16 UAS-luciferase, luminescence, 20 h. Potency, µM (series often up to 53.6 µM), usual class: inhibitors. 310,000 compounds, 3.5% hits;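 further: Gal4-VP16 expression switched on by copper sulfate through the metallothionein promoter; nearly all actives have a fitted effect of over 50% in size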
BCR signal inh = qHTS Assay to Find Inhibitors of Chronic Active B-Cell Receptor Signaling | 340,000 compounds, 0.05% hits | Potency, µM (series often up to 46.1 µM), hits mostly inhibitors | ABC-DLBCL IkBa-CBG/CBR reporter, luminescence ratio, 4 h; active means well fitted inhibition curve with a large enough effect in the signal ratio, with a control signal flat, not every such curve was filed as active; inconclusive means small, poorly fitted or top-dose-only effect, or effect the other way, or a change in a side signal; the % refers to the signal ratio
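Cell line TMD8 (human ABC DLBCL), stably expressing tet-inducible CBG68-IkBa fusion and CBR; IMDM/0.5% FBS; cpd up to 46 uM; dox induction, 4 h, 37C/5% CO2; dual luminescence; green/red ratio; MG132 control.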
Giardia killer = Small Molecules that selectively kill Giardia lamblia: qHTS | Giardia lamblia trophozoite viability | activity change, % at 7.66 µM, hits read low | 340,000 compounds, 0.15% hits | AID 540267, 2011; in the data active means activity change below about -80%; inconclusive means between about -30% and that limit;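 further: parasites exposed to compound for two days anaerobically before the ATP read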
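Trophozoites 100 cells/well + cpd; 48 hrs, 37 deg C, anaerobic. ATPLite 1-Step added, 15-30 min RT, luminescence read (ATP-based viability).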
SW480 rereplic = A quantitative high throughput screen for small molecules that induce DNA re-replication in SW480 colon adenocarcinoma cells; SW480 DNA re-replication, Hoechst DNA content imaging, 48 h; Potency, µM (doses to about 46.1 µM), actives largely listed as activators; 340,000 compounds, 1.8% hits; further: nearly all actives have a fitted effect of over 55% in size
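Readout is total intensity of Hoechst-stained nuclei, excited at 405 nm and collected at 500-530 nm. Compound treatment lasted 48 hr at 37 C in 5% CO2 before staining.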
MCF10A rerep = A quantitative high throughput screen for small molecules that induce DNA re-replication in MCF 10a normal breast cells; 350,000 compounds, 2.9% hits; Potency, µM (top dose mostly 46.1 µM), actives largely listed as activators; AID 624296, 2012; MCF 10A DNA re-replication, Hoechst nuclear intensity, 48 h; further: nearly all actives have a fitted effect of over 50% in size
RORgamma inh = qHTS for inhibitors of ROR gamma transcriptional activity; Nuclear receptor ROR-gamma (Mus musculus), P51450; Potency, µM (series often up to 53.6 µM), hits mostly inhibitors; Drosophila S2 Gal4-RORgamma UAS-luciferase reporter, 20 h; 310,000 compounds, 5.4% hits; further: nearly all actives have a fitted effect of over 60% in size
Target sequence (P51450 whole entry, looked up, the tested form may be a part): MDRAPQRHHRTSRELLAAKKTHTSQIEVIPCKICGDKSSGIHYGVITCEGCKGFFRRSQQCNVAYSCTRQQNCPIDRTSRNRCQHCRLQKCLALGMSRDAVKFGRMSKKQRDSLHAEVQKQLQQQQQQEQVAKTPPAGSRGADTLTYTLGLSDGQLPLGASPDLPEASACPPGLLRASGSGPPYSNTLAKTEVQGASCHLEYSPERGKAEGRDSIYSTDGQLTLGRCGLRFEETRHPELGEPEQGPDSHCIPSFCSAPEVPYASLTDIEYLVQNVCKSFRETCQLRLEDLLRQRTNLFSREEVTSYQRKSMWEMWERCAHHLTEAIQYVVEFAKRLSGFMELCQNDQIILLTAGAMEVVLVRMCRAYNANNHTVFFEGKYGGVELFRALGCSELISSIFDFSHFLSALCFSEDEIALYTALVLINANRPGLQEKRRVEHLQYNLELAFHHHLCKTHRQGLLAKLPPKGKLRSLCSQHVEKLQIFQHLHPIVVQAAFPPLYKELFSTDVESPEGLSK
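Compounds are pin-transferred onto Drosophila Schneider cells expressing a copper-inducible Gal4–ROR gamma transactivation domain fusion. After 1 hr, copper sulfate is added to 700 uM final; luciferase is read 20 hr later.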
Each line names hits and unclear results; the compound was inactive in the other large screens; ! = not active in a repeat. Shown are actives, neighbours in structure and some others; about 8.3% of the full set was active somewhere. Unless noted, the call rests on the fitted dose curve; in most records, active means well fitted curve in the direction sought with a large enough effect; inconclusive means small, poorly fitted or top-dose-only effect, or another doubt; inactive means no such curve, though single readings can be large; an effect the other way counts as inactive or inconclusive.

COc1ccc(C2CC(c3cccs3)=NN2C(=O)CCl)cc1OC (centres undefined)	Gal4-VP16 FLuc inconclusive, SW480 rereplic 2.1µM, MCF10A rerep 3.3µM, RORgamma inh inconclusive
Brc1ccc(-c2ccc(CNCc3ccccn3)o2)cc1	Gal4-VP16 FLuc inconclusive, BCR signal inh inconclusive, RORgamma inh inconclusive
COc1cc(/C=C2/SC(=S)N(Cc3ccccc3)C2=O)cc(Cl)c1O	Gal4-VP16 FLuc inconclusive, BCR signal inh inconclusive, RORgamma inh inconclusive
Cc1ccc(S(=O)(=O)NNC2=NS(=O)(=O)c3ccccc32)c(C)c1	RORgamma inh 10µM
Cc1sc2ncnc(NCC(O)c3ccccc3)c2c1C (centres undefined)	Gal4-VP16 FLuc 16µM, RORgamma inh inconclusive
CCN(Cc1ccccc1)C(=O)c1ccc(CS(=O)c2ccccc2C)o1 (centres undefined)	none
CC(CN1CCCC1)OC(=O)C(c1ccccc1)c1ccccc1 (centres undefined)	SW480 rereplic inconclusive, MCF10A rerep 0.58µM
CC1(C)Cc2c(C#N)c(NCCN3CCOCC3)nc(-c3ccco3)c2CO1	BCR signal inh inconclusive, MCF10A rerep 23.1µM
COc1ccc(-c2c3c(nc4sc(C(=O)Nc5ccccc5)c(N)c24)CCC3)cc1	SW480 rereplic inconclusive, MCF10A rerep inconclusive (no result: Gal4-VP16 FLuc, BCR signal inh, RORgamma inh)
Cc1ccc(CN2C(=O)[C@H]3Cc4c([nH]c5ccccc45)C(C)(C)N3C2=O)cc1	SW480 rereplic inconclusive, MCF10A rerep 20.6µM (no result: Gal4-VP16 FLuc, BCR signal inh, RORgamma inh)
COc1ccc(NC(=O)CSc2cc(C)nc3c(-c4ccccc4)cnn23)cc1	SW480 rereplic inconclusive, MCF10A rerep 9.2µM
COc1cc(NC(=O)Nc2cccc3cccnc23)cc(OC)c1OC	Gal4-VP16 FLuc inconclusive, BCR signal inh inconclusive, RORgamma inh inconclusive
OC(c1ccc(F)cc1)C(CN1CCOCC1)c1ccccc1 (centres undefined)	MCF10A rerep inconclusive
CC1(C)CC[C@]2(C(=O)O)CC[C@@]3(C)C(=CCC4[C@@]5(C)CCC(O)[C@@](C)(CO)C5CC[C@@]43C)C2C1 (some centres undefined)	none (no result: BCR signal inh, Giardia killer, SW480 rereplic, MCF10A rerep)
Clc1cccc(N/N=C(\Cc2nc3ccccc3[nH]2)c2ccccc2)c1	BCR signal inh inconclusive, SW480 rereplic inconclusive, MCF10A rerep inconclusive, RORgamma inh 18µM
CCC(C)NC(=O)C1CCN(S(=O)(=O)c2cccc3nonc23)CC1 (centres undefined)	none
C(=NN=C(NN=Cc1cccs1)NN=Cc1cccs1)c1cccs1	SW480 rereplic inconclusive (no result: Gal4-VP16 FLuc, BCR signal inh, RORgamma inh)
O=C(Nc1nccs1)c1ccc(CSc2nnnn2-c2ccccc2)cc1	Gal4-VP16 FLuc 14.1µM, BCR signal inh inconclusive, SW480 rereplic inconclusive, RORgamma inh inconclusive
O=C(N/N=C/C(Br)=C/c1ccccc1)c1ccc([N+](=O)[O-])cc1	SW480 rereplic inconclusive, RORgamma inh 12.6µM
CCCCCCNc1nc(-c2ccc(OC)cc2)c(CCC(=O)O)s1	Gal4-VP16 FLuc 16µM, RORgamma inh inconclusive
COc1cc(C2CC(c3cccs3)=NN2C(=O)CCl)ccc1OC(F)F (centres undefined)	Gal4-VP16 FLuc 16µM, MCF10A rerep 16µM, RORgamma inh inconclusive
CCOCCCn1c(=N)c(S(=O)(=O)c2ccccc2)cc2c(=O)n3cc(C)ccc3nc21	SW480 rereplic 5.8µM, MCF10A rerep 8.2µM
O=C(NCc1ccco1)C1CC(c2ccccc2O)=NO1 (centres undefined)	BCR signal inh inconclusive, MCF10A rerep inconclusive
O/N=C1/CC/C(=N\O)c2nn(-c3ccccc3)nc21	BCR signal inh 5.8µM
COc1ccccc1C1c2ccc3ccccc3c2Oc2ncn(CCN(C)C)c(=N)c21 (centres undefined)	BCR signal inh inconclusive, SW480 rereplic inconclusive, MCF10A rerep 9.2µM, RORgamma inh 10µM
CN(C)c1ccccc1C(=O)c1ccccc1N(C)C	Gal4-VP16 FLuc inconclusive, SW480 rereplic 8.2µM, MCF10A rerep 4.1µM, RORgamma inh inconclusive
O=C(Nc1nccs1)c1ccc(-c2ccc(Cl)cc2Cl)o1	Gal4-VP16 FLuc 5µM, BCR signal inh inconclusive, RORgamma inh 3.5µM
Nc1ccc(Oc2ccc([N+](=O)[O-])cc2[N+](=O)[O-])cc1	RORgamma inh 8.9µM
CCNC(=S)N1CCc2ccccc2C1	none
Cc1cc2ccccn2c1C(=O)c1ccc(Cl)cc1	Gal4-VP16 FLuc 16µM, RORgamma inh inconclusive
COc1ccc(S(=O)(=O)Nc2cccc3ccccc23)cc1	none (no result: Gal4-VP16 FLuc, BCR signal inh, SW480 rereplic, MCF10A rerep, RORgamma inh)
CC(OC(=O)CN1C(=O)c2ccccc2C1=O)C(=O)N(C)c1ccccc1 (centres undefined)	none (no result: Gal4-VP16 FLuc, RORgamma inh)
Cn1c(CSCc2ccc(F)cc2)n[nH]c1=S	Gal4-VP16 FLuc inconclusive, RORgamma inh inconclusive
Cn1c(SCC(=O)c2ccccc2)nnc1-c1ccc(O)cc1	Gal4-VP16 FLuc 11.2µM, BCR signal inh inconclusive
O/C(=C\c1nc2ccccc2[nH]1)c1cccs1	Gal4-VP16 FLuc inconclusive, BCR signal inh inconclusive, SW480 rereplic inconclusive, MCF10A rerep inconclusive, RORgamma inh inconclusive
Cc1cc(N/N=C/c2ccccc2[N+](=O)[O-])nc(-n2nc(C)cc2C)n1	Gal4-VP16 FLuc 0.89µM, RORgamma inh inconclusive
O=C(N/N=C/c1ccccn1)c1[nH]c2ccc([N+](=O)[O-])cc2c1-c1ccccc1	BCR signal inh inconclusive, SW480 rereplic inconclusive, MCF10A rerep inconclusive, RORgamma inh 5.01µM
Cc1cc(C(=O)Cn2nnc(-c3ccc(Cl)cc3)n2)c(C)n1CC1CCCO1 (centres undefined)	Gal4-VP16 FLuc 31.6µM, MCF10A rerep inconclusive
Cc1ccc2cc(CN(Cc3ccco3)C(=O)c3cccs3)c(=O)[nH]c2c1	BCR signal inh inconclusive, SW480 rereplic 14.6µM, MCF10A rerep 2.59µM
O=C(CC(=O)c1c(F)cccc1Cl)c1ccccc1O	Gal4-VP16 FLuc 11.2µM, RORgamma inh 20µM
Cc1noc(C)c1C(=O)Nc1ccc(S(=O)(=O)N2CCC(C)CC2)cc1	SW480 rereplic 18.4µM (no result: Gal4-VP16 FLuc, RORgamma inh)
O=Cc1ccccc1-n1cccn1	none
O=C(Nc1cccc(-c2csc(Nc3ccc(Cl)cc3)n2)c1)c1cccc(C(F)(F)F)c1	MCF10A rerep 4.11µM, RORgamma inh inconclusive
CCN1C(=O)/C(=C/c2cccs2)N(C)C1=S	none
COc1ccc(C)cc1-n1c(-c2ccncc2)n[nH]c1=S	none
COc1ccc(NC(=O)c2sc3nc(N4CCOCC4)c4c(c3c2N)CC(C)(C)OC4)cc1	BCR signal inh inconclusive
O=C(/C=C/c1cccc(Cl)c1)c1nc2ccccc2[nH]1	Gal4-VP16 FLuc inconclusive, BCR signal inh inconclusive, SW480 rereplic inconclusive, MCF10A rerep inconclusive, RORgamma inh 3.16µM
CCCCC(=O)NC(=S)Nc1cccc(Cl)c1N1CCCCC1	Gal4-VP16 FLuc 5µM, MCF10A rerep inconclusive, RORgamma inh 1.6µM
COc1ccc(CN2CCN(C(=O)Cn3nc(C(=O)O)c4ccccc4c3=O)CC2)cc1F	none
COc1ccc(-c2nc(NC(C)=O)sc2-c2ccccc2)cc1	BCR signal inh inconclusive, SW480 rereplic inconclusive, MCF10A rerep 23µM
C/C(=N/NC(=O)c1ccc(C)s1)c1cccnc1	BCR signal inh inconclusive

Bioassay records: PubChem BioAssay, National Center for Advancing Translational Sciences (NCATS)
